{
  "source": "PubChem BioAssay",
  "key": {"[1]": {"experiment": "apoptosome-driven caspase-3 activation blockers – biochemical, fluorescence, DEVD-Rh110, 20 µM, confirmation (AID 504614);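 further: plate controls were DMSO wells for no effect and DEVD-CHO caspase inhibitor control wells for full effect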", "details": "reconstituted apoptosome, caspase-3 DEVD-Rh110 fluorescence; at 20 µM; stronger effect = higher value"}, "[2]": {"experiment": "detection-step artefacts after completed caspase reaction – biochemical, fluorescence, Rh110, 20 µM, artefact control for Apaf-1 inhibitor project, confirmation (AID 504615;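 active means signal rise of 40% or more at 20 µM, treated as a fluorescence artifact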)", "details": "quenched caspase reaction, at 20 µM, stronger effect = higher value"}, "[3]": {"target": "Protein Mdm4 (Homo sapiens) + E3 ubiquitin-protein ligase Mdm2 (Homo sapiens) (UniProt O15151+Q00987)", "sequence (O15151 whole entry, looked up)": "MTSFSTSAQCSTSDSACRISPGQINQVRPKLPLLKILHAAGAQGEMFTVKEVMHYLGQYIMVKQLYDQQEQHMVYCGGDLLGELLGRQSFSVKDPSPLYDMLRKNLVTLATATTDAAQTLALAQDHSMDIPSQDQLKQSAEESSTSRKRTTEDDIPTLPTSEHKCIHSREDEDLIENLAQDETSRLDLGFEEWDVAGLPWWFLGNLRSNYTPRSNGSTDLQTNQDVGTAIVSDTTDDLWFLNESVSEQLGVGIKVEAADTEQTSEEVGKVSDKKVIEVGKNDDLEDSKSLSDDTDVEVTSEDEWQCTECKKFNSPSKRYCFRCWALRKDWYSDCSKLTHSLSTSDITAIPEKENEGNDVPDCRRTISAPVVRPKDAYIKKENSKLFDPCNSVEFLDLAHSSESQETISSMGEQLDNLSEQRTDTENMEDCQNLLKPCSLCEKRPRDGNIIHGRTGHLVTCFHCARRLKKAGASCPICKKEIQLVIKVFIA", "sequence (Q00987 whole entry, looked up)": "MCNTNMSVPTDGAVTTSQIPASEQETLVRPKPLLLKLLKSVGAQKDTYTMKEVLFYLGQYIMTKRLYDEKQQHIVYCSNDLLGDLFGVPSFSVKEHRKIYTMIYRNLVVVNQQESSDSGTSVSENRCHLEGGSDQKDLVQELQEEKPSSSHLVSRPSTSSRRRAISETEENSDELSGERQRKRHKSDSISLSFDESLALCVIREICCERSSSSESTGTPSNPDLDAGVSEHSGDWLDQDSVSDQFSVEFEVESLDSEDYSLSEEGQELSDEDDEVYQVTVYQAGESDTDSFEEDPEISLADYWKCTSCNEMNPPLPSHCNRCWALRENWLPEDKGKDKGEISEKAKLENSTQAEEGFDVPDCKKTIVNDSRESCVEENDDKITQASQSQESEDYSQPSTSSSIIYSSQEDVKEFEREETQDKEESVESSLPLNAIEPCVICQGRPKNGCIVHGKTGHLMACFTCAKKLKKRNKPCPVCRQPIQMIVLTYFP", "experiment": "human Mdm2/MdmX binding disruption – cell-based, luminescence, single concentration, set 2, confirmation (AID 504601;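 active means mean inhibition of the luminescence signal across two replicates at or above 26 percent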)", "details": "SaOS-2 split-luciferase Mdm2/MdmX complementation, at 8 µM, stronger effect = higher value"}, "[4]": {"experiment": "inhibition of PEG-3 promoter luciferase signal – cell-based, HeLa, luciferase reporter, single concentration, confirmation (AID 602417;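 active means at 20 µM dose, 40% or more inhibition averaged across four replicates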)", "details": "HeLa PEG-Prom luciferase reporter, luminescence, overnight; at 20 µM; stronger effect = higher value"}, "[5]": {"target": "PEG-3 (UniProt Q6IN02)", "sequence (Q6IN02 whole entry, looked up)": "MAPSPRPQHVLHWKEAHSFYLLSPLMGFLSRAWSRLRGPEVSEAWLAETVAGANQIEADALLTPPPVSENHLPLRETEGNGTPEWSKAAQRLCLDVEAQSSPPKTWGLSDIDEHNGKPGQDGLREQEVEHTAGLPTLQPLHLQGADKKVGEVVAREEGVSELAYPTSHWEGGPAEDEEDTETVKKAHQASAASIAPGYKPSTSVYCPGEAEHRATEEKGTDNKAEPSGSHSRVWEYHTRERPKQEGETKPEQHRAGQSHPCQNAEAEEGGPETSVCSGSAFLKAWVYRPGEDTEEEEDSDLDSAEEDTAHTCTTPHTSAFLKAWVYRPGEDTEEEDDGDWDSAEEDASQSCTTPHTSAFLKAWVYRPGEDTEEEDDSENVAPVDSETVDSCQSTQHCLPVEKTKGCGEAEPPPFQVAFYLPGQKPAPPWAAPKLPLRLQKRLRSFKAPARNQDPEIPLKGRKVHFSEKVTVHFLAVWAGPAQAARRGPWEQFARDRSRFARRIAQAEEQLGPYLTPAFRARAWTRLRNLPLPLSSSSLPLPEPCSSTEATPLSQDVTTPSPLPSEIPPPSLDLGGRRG", "experiment": "inhibition of PEG-3 promoter-driven reporter – cell-based, HeLa, luciferase, CREF/GAPDH counter-screen panel, dose response (AID 624167)", "details": "CREF/GAPDH counter-screens; HeLa PEG-Prom luciferase reporter, overnight, run 1, dose range 1, at 100 µM (top of the series) unless noted"}, "[6]": {"target": "PEG-3 (UniProt Q6IN02)", "experiment": "inhibition of PEG-3 promoter-driven reporter – cell-based, HeLa, luciferase, CREF/GAPDH counter-screen panel, dose response (AID 624167)", "details": "CREF/GAPDH counter-screens; HeLa PEG-Prom luciferase reporter, overnight, run 2, dose range 1, at 100 µM (top of the series) unless noted"}, "[7]": {"experiment": "NF-kB reporter suppression in CF airway cells – cell-based, GFP fluorescence, single concentration, confirmation (AID 602472; in the data active means inhibition above about 40%;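 further: stimulus PAF is a Pseudomonas aeruginosa filtrate and not platelet activating factor; plate controls were DMSO wells with stimulus for no effect and unstimulated DMSO wells for full effect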)", "details": "KKLEB CF airway cells, PAF-induced NF-kB-GFP fluorescence, overnight; at 5 µM; stronger effect = higher value"}, "[8]": {"experiment": "NFkB reporter suppression in cystic fibrosis bronchial cells – cell-based, uHTS hits, panel, cytotoxicity readout, dose response (AID 624344)", "details": "CF bronchial epithelial cells, PAF-induced NFkB reporter inhibition, with PAF, run 1; at 79 µM (top of the series) unless noted"}, "[9]": {"experiment": "NFkB reporter suppression in cystic fibrosis bronchial cells – cell-based, uHTS hits, panel, cytotoxicity readout, dose response (AID 624344)", "details": "CF bronchial epithelial cells, PAF-induced NFkB reporter inhibition, with PAF, run 2; at 79 µM (top of the series) unless noted"}, "[10]": {"target": "Tumor necrosis factor receptor superfamily member 10B (Homo sapiens) (UniProt O14763)", "sequence (O14763 whole entry, looked up)": "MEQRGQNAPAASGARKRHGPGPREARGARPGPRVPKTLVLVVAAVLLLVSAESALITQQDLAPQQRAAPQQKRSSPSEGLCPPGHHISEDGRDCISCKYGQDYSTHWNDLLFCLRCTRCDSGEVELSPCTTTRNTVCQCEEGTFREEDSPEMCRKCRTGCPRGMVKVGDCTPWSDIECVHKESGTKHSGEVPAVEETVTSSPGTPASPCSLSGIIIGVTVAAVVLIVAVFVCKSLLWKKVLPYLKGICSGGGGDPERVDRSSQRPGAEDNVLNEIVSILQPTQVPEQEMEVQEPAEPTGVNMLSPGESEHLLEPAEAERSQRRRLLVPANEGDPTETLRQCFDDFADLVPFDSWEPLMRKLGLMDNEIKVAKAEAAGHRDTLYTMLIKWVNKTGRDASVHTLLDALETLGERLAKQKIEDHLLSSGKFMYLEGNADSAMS", "experiment": "viability loss of caspase-8 NB7 cells with TRAIL – with/without TRAIL, luminescence panel, confirmation (AID 651596; in the data active means activity above about 50%)", "details": "NB7 neuroblastoma + caspase-8, TRAIL sensitization, NB7 Caspase-8, with TRAIL, mean of runs, at 10 µM, stronger effect = higher value"}, "[11]": {"experiment": "viability loss of caspase-8 NB7 cells with TRAIL – with/without TRAIL, luminescence panel, confirmation (AID 651596)", "details": "NB7 neuroblastoma + caspase-8, without TRAIL, NB7 Caspase-8, without TRAIL, mean of runs, at 10 µM"}, "[12]": {"experiment": "HIF-2a driven luciferase blockers, single dose – luminescence, 786-0 RCC cells, confirmation (AID 651580;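 active means mean inhibition across four replicates of at least 40 percent at the single tested concentration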)", "details": "HIF-2a luciferase reporter luminescence, overnight, at 18.8 µM, stronger effect = higher value"}, "[13]": {"experiment": "HIF-1a luciferase reporter signal reduction – MiaPaCa-2 cells, single concentration, counter-screen for HIF-2a inhibitor project, confirmation (AID 651589;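 active means mean inhibition of the reporter signal across four replicates at the single tested dose of 50% or more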)", "details": "MiaPaCa-2 HIF-1a luciferase reporter, desferoxamine, overnight; at 18.8 µM; stronger effect = higher value"}},
  "note": "This is one part of the list. The source made the active and inactive calls.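 How the source made its calls, unless noted: active means mean inhibition of at least 40% at 20 µM; inactive means the rest.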",
  "data": [
    {"smiles": "C#CCOCCOCCOCCNc1nc(N2CCN(C(=O)C([C@@H](C)O)n3cc([C@@H](N)CCCCN)nn3)CC2)nc(N2CCN(C(=O)[C@H](CCCCN)n3cc(CN)nn3)CC2)n1", "note": "(stereo not given in full)", "values": [
      {"measurement": "inhibition", "setting": "[1]", "value": "1.31% (inactive)"},
      {"measurement": "activation (fluorescence interference)", "setting": "[2]", "value": "-7.33% (inactive)"}
    ]},
    {"smiles": "CN(C)CC(O)COc1ccc(C(C)(C)c2ccc(OCC(O)CN(C)C)cc2)cc1", "note": "(stereo not given)", "values": [
      {"measurement": "inhibition", "setting": "[3]", "value": "94.2% (active)"},
      {"measurement": "inhibition", "setting": "[4]", "value": "53% (active)"},
      {"measurement": "inhibition", "setting": "[5]", "value": 101, "unit": "%"},
      {"measurement": "inhibition", "setting": "[6]", "value": 99.7, "unit": "%"}
    ]},
    {"smiles": "O=c1cc(N2CCCCC2)c(-c2ccccc2)nn1Cc1cccc(F)c1", "values": [
      {"measurement": "inhibition", "setting": "[1]", "value": "18.3% (inactive)"},
      {"measurement": "activation (fluorescence interference)", "setting": "[2]", "value": "9.4% (inactive)"}
    ]},
    {"smiles": "CCOc1cc(N2CCOCC2)c(OCC)cc1NC(=O)COc1cccc2cccnc12", "values": [
      {"measurement": "inhibition", "setting": "[3]", "value": "92.7% (active)"}
    ]},
    {"smiles": "CC(=O)Nc1ccc(NC(=O)C(C)OC(=O)c2ccccc2C(=O)c2ccc(Cl)c([N+](=O)[O-])c2)cc1", "note": "(stereo not given)", "values": [
      {"measurement": "inhibition", "setting": "[3]", "value": "102% (active)"},
      {"measurement": "inhibition", "setting": "[7]", "value": "72.6% (active)"},
      {"measurement": "inhibition", "setting": "[8]", "value": 102, "unit": "%"},
      {"measurement": "inhibition", "setting": "[9]", "value": 98.8, "unit": "%"}
    ]},
    {"smiles": "COc1ccc(C(CCN(Cc2ccc(OC)c(OC)c2)C(=O)CCl)c2ccccc2)cc1", "note": "(stereo not given)", "values": [
      {"measurement": "inhibition", "setting": "[3]", "value": "103% (active)"},
      {"measurement": "activity", "setting": "[10]", "value": 99.7, "unit": "%"},
      {"measurement": "activity", "setting": "[11]", "value": 99.7, "unit": "%"}
    ]},
    {"smiles": "Cc1cccc(NC(=O)c2nc(S(=O)(=O)Cc3ccccc3)ncc2Cl)c1", "values": [
      {"measurement": "inhibition", "setting": "[3]", "value": "103% (active)"},
      {"measurement": "inhibition", "setting": "[4]", "value": "98.3% (active)"},
      {"measurement": "inhibition", "setting": "[7]", "value": "96.7% (active)"},
      {"measurement": "inhibition", "setting": "[12]", "value": "100% (active)"},
      {"measurement": "inhibition", "setting": "[13]", "value": "103% (active)"},
      {"measurement": "inhibition", "setting": "[8]", "value": 86.6, "unit": "%"},
      {"measurement": "inhibition", "setting": "[9]", "value": 95.1, "unit": "%"},
      {"measurement": "activity", "setting": "[10]", "value": 55.2, "unit": "%"},
      {"measurement": "activity", "setting": "[11]", "value": 98.5, "unit": "%"}
    ]},
    {"smiles": "O=C(Cc1cc(=O)[nH][nH]1)N/N=C/c1ccccc1[N+](=O)[O-]", "values": [
      {"measurement": "inhibition", "setting": "[1]", "value": "5.01% (inactive)"},
      {"measurement": "activation (fluorescence interference)", "setting": "[2]", "value": "0.43% (inactive)"}
    ]},
    {"smiles": "O=S(=O)(Nc1ccc(O)c2ccccc12)c1ccc(OC(F)(F)F)cc1", "values": [
      {"measurement": "inhibition", "setting": "[1]", "value": "21.3% (inactive)"},
      {"measurement": "activation (fluorescence interference)", "setting": "[2]", "value": "-2.71% (inactive)"}
    ]},
    {"smiles": "CCCC[C@@H]1CN=C(N)N1CCc1cc(C(F)(F)F)cc(C(F)(F)F)c1", "values": [
      {"measurement": "inhibition", "setting": "[1]", "value": "11.5% (inactive)"},
      {"measurement": "activation (fluorescence interference)", "setting": "[2]", "value": "3.05% (inactive)"}
    ]},
    {"smiles": "COc1ccc(-c2nc3cc(C)ccn3c2NC2CCCCC2)cc1SC1CCCCC1", "values": [
      {"measurement": "inhibition", "setting": "[1]", "value": "15.6% (inactive)"},
      {"measurement": "activation (fluorescence interference)", "setting": "[2]", "value": "-1.22% (inactive)"}
    ]},
    {"smiles": "CCN(CC(=O)NCc1cccs1)C(=O)c1cccc(S(=O)(=O)Nc2ccccc2OC)c1", "values": [
      {"measurement": "inhibition", "setting": "[1]", "value": "36.9% (inactive)"},
      {"measurement": "activation (fluorescence interference)", "setting": "[2]", "value": "-3.02% (inactive)"}
    ]},
    {"smiles": "O=C(CC(O)(C(F)(F)F)C(F)(F)F)Nc1ccc(Cl)c(Cl)c1", "values": [
      {"measurement": "inhibition", "setting": "[3]", "value": "103% (active)"},
      {"measurement": "activity", "setting": "[10]", "value": 61.6, "unit": "%"},
      {"measurement": "activity", "setting": "[11]", "value": 63.1, "unit": "%"}
    ]},
    {"smiles": "c1ccc(C[C@H]2CNCCN2CCC23CC4CC(CC(C4)C2)C3)cc1", "values": [
      {"measurement": "inhibition", "setting": "[1]", "value": "1.61% (inactive)"},
      {"measurement": "activation (fluorescence interference)", "setting": "[2]", "value": "-3.75% (inactive)"}
    ]},
    {"smiles": "O=C1Nc2ccc([N+](=O)[O-])cc2C1=Nc1cccc(CO)c1", "values": [
      {"measurement": "inhibition", "setting": "[1]", "value": "39.8% (inactive)"},
      {"measurement": "activation (fluorescence interference)", "setting": "[2]", "value": "-4.07% (inactive)"}
    ]},
    {"smiles": "Cc1c(-c2nn(C)c(=O)c3ccccc23)oc2ccc(F)cc2c1=O", "values": [
      {"measurement": "inhibition", "setting": "[1]", "value": "77.4% (active)"},
      {"measurement": "activation (fluorescence interference)", "setting": "[2]", "value": "2.5% (inactive)"}
    ]},
    {"smiles": "COc1ccc2sc(-c3ccccc3OC)c(-c3ccc(OCCN4CCCC4)cc3)c2c1", "values": [
      {"measurement": "inhibition", "setting": "[1]", "value": "27.1% (inactive)"},
      {"measurement": "activation (fluorescence interference)", "setting": "[2]", "value": "6.49% (inactive)"}
    ]},
    {"smiles": "Nc1ccc2nn(-c3ccc(Cl)cc3)nc2c1", "values": [
      {"measurement": "inhibition", "setting": "[1]", "value": "35.8% (inactive)"},
      {"measurement": "activation (fluorescence interference)", "setting": "[2]", "value": "0.47% (inactive)"}
    ]},
    {"smiles": "COc1ccc(N(CCC(=O)NCCc2ccccc2)S(=O)(=O)c2ccc(C)cc2C)cc1", "values": [
      {"measurement": "inhibition", "setting": "[1]", "value": "35.9% (inactive)"},
      {"measurement": "activation (fluorescence interference)", "setting": "[2]", "value": "3.62% (inactive)"}
    ]},
    {"smiles": "O=[N+]([O-])c1c(NCCO)cc(Sc2nc3ccccc3s2)c2nonc12", "values": [
      {"measurement": "inhibition", "setting": "[3]", "value": "102% (active)"},
      {"measurement": "inhibition", "setting": "[1]", "value": "19.9% (inactive)"},
      {"measurement": "activation (fluorescence interference)", "setting": "[2]", "value": "4.65% (inactive)"}
    ]},
    {"smiles": "NC[C@H](Cc1ccccc1)NCCc1cc(C(F)(F)F)cc(C(F)(F)F)c1", "values": [
      {"measurement": "inhibition", "setting": "[1]", "value": "17.2% (inactive)"},
      {"measurement": "activation (fluorescence interference)", "setting": "[2]", "value": "11.5% (inactive)"}
    ]}
  ]
}
